Structures are written as SMILES.

This test can be described thus: S6 kinase pathway phospho-S6 level changes – cell-based, A549, cytoblot, luminescence, serum-stimulated, primary screen (AID 1158).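 Further: serum-stimulated A549 lung adenocarcinoma cells; signal is phosphorylated S6 detected by cytoblot immunostaining with HRP secondary.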 Particulars: 5 h, higher = more signal.
The compound `CO[C@H]1COC(=O)[C@H](CCSC)NC(=O)CC=C[C@@H](C)[C@H](OC)COC(=O)[C@@H](OCc2ccccc2)C=C[C@@H]1C` returned a z-score of -0.378.

`COC(=O)[C@H](C)NC(=O)CCC1CC(OC(=O)NCCc2ccc(F)cc2)CC2(CCCC(COC(=O)NCCc3ccccc3OC)O2)O1` (stereo partly specified) showed a z-score of 0.364.

`CC(C)CN1CCc2nc(-c3ccccc3)c3c(c2C1)CO[C@@H](C)C3` came in with a z-score of 0.418.

`CC(C)[C@@H](OCc1ccccc1)[C@H](C)CON=C1[C@H]2CCn3c(=O)n(-c4ccccc4)c(=O)n3[C@H]2[C@H](O)[C@@H]2O[C@H]12` came in with a z-score of -0.952.

For `CON=C(C)CCN1CCc2nc(-c3ccccc3)c(-c3ccccc3)cc2C1`, the z-score was -0.0181.

Turning to `COc1ccc(OC[C@H]2CN3[C@@H](CC[C@@H](C)[C@@H]3c3ccc(Br)cc3)C(=O)O2)cc1`, the z-score stood at 0.936.

With `O=C(NN=C1C[C@@H](O)[C@@H](O)[C@@H]2[C@@H]3C(=O)N(c4ccc(F)cc4F)C(=O)[C@@H]3CC[C@H]12)OCc1ccccc1`, the z-score was -0.262.

With `COC(=O)[C@H](C)NC(=O)CCC1CC(OC(=O)NCc2cccc3ccccc23)CC2(CCCC(COC(=O)NCc3ccccc3)O2)O1` (stereo partly specified), the z-score turned out to be 0.362.

In the case of `O=C1C2=CC[C@H]3C(=O)N(C4CCCCC4)C(=O)[C@H]3[C@H]2[C@H](O)[C@@H]2O[C@H]12`, the z-score was -1.01.

As for `C#CCCCON=C1C[C@@H](O)[C@@H](O)[C@@H]2[C@@H]3C(=O)N(C[C@@H]4CCCO4)C(=O)[C@@H]3CC[C@H]12`, the z-score amounted to 0.591.

On to `O=C1[C@H]2CCn3c(=O)n(-c4ccccc4)c(=O)n3[C@H]2[C@H](O)[C@@H]2O[C@H]12`, for which the z-score was -0.236.

As to `CC(=O)OC[C@H]1O[C@H](CC=NOCC[C@@H]2C=C[C@H](OC(C)=O)[C@@H](COC(C)=O)O2)C=C[C@@H]1OC(C)=O`, the z-score is -0.696.

On to `CCCNC(=O)OC[C@H]1O[C@H](CCON=C[C@@H](C)[C@H](OCc2ccccc2)C(C)C)C=C[C@@H]1Oc1ccc(OC)cc1`, for which the z-score was found to be 2.11.

`CC(CCC(=O)OC[C@H]1O[C@H](C#Cc2ccccc2)C=C[C@@H]1Oc1ccc(C)cc1)=NOC(C)CN1CCCCc2nc(C)c(C)cc21` (stereo partly specified) had a z-score of -0.487.

Turning to `CCN1C(=O)[C@H]2[C@H]3[C@H](O)[C@H](O)CC(=NNC(=O)OCc4ccccc4)[C@H]3CC[C@H]2C1=O`, the z-score was -0.18.

Take `CO[C@@H](C(C)C)[C@@H](C)C1OC(=O)CC1O` (stereo partly specified): the z-score is -0.289.

In turn, `CC(C)=NOC(C)CN1CCCc2nc(C)c(C)cc21` (stereo unspecified) showed a z-score of -0.558.

In turn, `CO[C@@H]1[C@H](O)CO[C@H]1C=Cc1ccccc1` had a z-score of 0.722.

For `COc1ccc(O[C@H]2C=C[C@@H](C#Cc3ccccc3)O[C@@H]2CO)cc1`, the z-score came out at 0.297.

Compound `CC(CCC(=O)OC[C@H]1O[C@H](C#Cc2ccccc2)C=C[C@@H]1Oc1ccc(C)cc1)=NOC[C@@H](C)[C@H](OCc1ccccc1)C(C)C` returned a z-score of -0.0916.

With `CC(CCN1CCc2nc(-c3ccccc3)c(-c3ccccc3)cc2C1)=NOC(C)CN1CCCc2nc(C)c(C)cc21` (stereo unspecified), the z-score is -0.56.

In the case of `CCOC(=O)[C@H](CC(C)C)NC(=O)CCC1CC(OC(=O)NCc2ccc3c(c2)OCO3)CC2(CCCC(COC(=O)NCCc3ccc(Cl)cc3)O2)O1` (stereo partly specified), the z-score was -0.793.

In turn, `CC(=O)OC[C@H]1O[C@@H](ON=C(C)CCC(=O)OC[C@H]2O[C@H](C#Cc3ccccc3)C=C[C@@H]2Oc2ccc(C)cc2)[C@H](OC(C)=O)[C@@H](OC(C)=O)[C@@H]1OC(C)=O` returned a z-score of -0.635.

On to `CC(C)CON=C1C[C@@H](O)[C@@H](O)[C@@H]2[C@@H]3C(=O)N(c4ccc(F)cc4F)C(=O)[C@@H]3CC[C@@H]12`, for which the z-score is -0.164.

Turning to `CCOC(=O)CCN1C(=O)[C@H]2[C@H]3[C@H](O)[C@H](O)CC(=NO[C@@H]4O[C@H](CO)[C@@H](O)[C@H](O)[C@H]4O)[C@H]3CC[C@H]2C1=O`, the z-score was determined as 0.199.

With `CCOC(=O)[C@H](Cc1ccccc1)NC(=O)CCC1CC(OC(=O)NCc2cccc3ccccc23)CC2(CCCC(COC(=O)NCCc3ccc(Cl)cc3)O2)O1` (stereo partly specified), the z-score was determined as 0.335.

The compound `CCN1C(=O)[C@H]2[C@H]3[C@H](O)[C@H](O)CC(=NOC[C@@H](O)COCc4ccco4)[C@H]3CC[C@H]2C1=O` yielded a z-score of -0.18.

As to `C#CCCCON=C1C[C@@H](O)[C@@H](O)[C@@H]2[C@@H]3C(=O)N(C4CCCCC4)C(=O)[C@@H]3CC[C@@H]12`, the z-score is -0.25.

Regarding `COC(=O)[C@H](CCSC)NC(=O)CC=C[C@@H](C)CO`, the z-score was 0.81.

`CCc1cc2c(nc1CC)CCN(CCC(C)=NO[C@@H]1O[C@H](COC(C)=O)[C@@H](OC(C)=O)[C@H](OC(C)=O)[C@H]1OC(C)=O)C2`: the z-score amounted to 1.83.

Take `CO[C@H]1COC(=O)[C@H](C)COC(=O)[C@H](C)NC(=O)CC=C[C@H]1C`: the z-score came out at 0.0807.

Regarding `COC(=O)[C@H](C)NC(=O)CCC1CC(OC(=O)NCc2ccc3c(c2)OCO3)CC2(CCCC(COC(=O)NCCCN3CCCC3=O)O2)O1` (stereo partly specified), the z-score came to 0.0031.

`COc1ccc(COC(=O)NN=C2C[C@@H](O)[C@@H](O)[C@@H]3[C@@H]4C(=O)N(C[C@@H]5CCCO5)C(=O)[C@@H]4CC[C@@H]23)cc1` registered a z-score of -0.0088.

For `COc1ccc(COC(=O)NN=C2C[C@@H](O)[C@@H](O)[C@@H]3[C@@H]4C(=O)N(C(C)(C)C)C(=O)[C@@H]4CC[C@@H]23)cc1`, the z-score was determined as 1.14.

Regarding `CCOC(=O)[C@H](CC(C)C)NC(=O)CCC1CC(OC(=O)NCc2ccc3c(c2)OCO3)CC2(CCCC(COC(=O)NCc3ccccc3)O2)O1` (stereo partly specified), the z-score is -0.251.

In turn, `CC(C)[C@H](NC(=O)OC(C)(C)C)[C@@H](O)CC(=O)C(C)(C)C` came in with a z-score of 0.372.
